High-throughput results as filed in PubChem.
Sampled rows, rich in hits. Any-hit rate of the full collection: about 3.5%.
mHTT CaM bind – mutant huntingtin-calmodulin interaction inhibitors – biochemical, AlphaScreen, primary screen; P42858; AlphaScreen His-mHTT/GST-CaM binding, luminescence; inhibition, % at 15 µM; actives 3.6% (n = 190,000); AID 1671202, 2021
Pf apPOL block – Pf-apPOL inhibitors, biochemical, fluorescence. Recombinant Pf-apPOL, molecular beacon fluorescence, 1.5 h. actives 0.25% (n = 210,000). inhibition, % at 10 µM. Plasmodium falciparum apicoplast DNA polymerase (apPOL)
Hits are given with their value; - = inactive; . = no result shown. Cut-off read from the data, not from the text of the source: active = inhibition above about 50%; inactive = the rest.

SMILES	mHTT CaM bind	Pf apPOL block
COC(=O)c1cccc(NC(=O)N2CCCN(C3CCN(CC4CC4)C3=O)CC2)c1 (centres undefined)	-	-
O=C1Nc2ccc(Br)cc2/C1=C/c1ccc(Cl)cc1Cl	52	-
COc1ccc(Cc2nnc(NC(=O)Nc3cccs3)o2)cc1	54	-
Cc1ccccc1C1CC(c2ccc(F)cc2)Nc2nc(N)nn21 (centres undefined)	-	-
CC(C)n1c(CC2CCN(C(=O)c3cc(-c4ccccc4)n[nH]3)C2)nc2cccnc21 (centres undefined)	59	-
CC(=C\c1ccc2c(c1)OCO2)/C=C1/N=C(c2ccc(F)cc2)OC1=O	-	-
O=C(Nc1nc(-c2ccccc2)c(-c2ccccc2)o1)c1cccs1	62.0	-
CC(=O)c1c(-c2ccccc2)c2cc(Br)ccc2[nH]c1=O	58.0	-
CC(Oc1ccccc1F)C(=O)NCCN1CCCCC1 (centres undefined)	-	-
CC(C)n1cc(C2=CCN(C(=O)Nc3cccc(Cl)c3)CC2)c2cccnc21	-	-
O=C(NCc1ccc(N2CCOCC2)cc1)c1cc2cn(C3CC3)cc2s1	-	-
NNC(=O)CSc1nnc(-c2ccc(Cl)cc2)n1-c1ccccc1	-	-
CCc1ccc(S(=O)(=O)N2CCC(CN3CCCCCC3)CC2)cc1	100	-
O=C1CCc2cc(NC(=O)Nc3ccc(F)cc3)ccc2N1	-	-
Cc1ccc(S(=O)(=O)Nc2ccccc2CNc2ccccc2)cc1	-	-
COc1ccc(-c2nc3ccccc3c(=O)n2Cc2ccccc2C)cc1OC	-	-
Cc1ccc(C2=NN(C(=O)CN3CCCCC3)C(c3cccn3C)C2)cc1C (centres undefined)	91	-
O=S1(=O)C=C(Sc2cccc3cccnc23)c2ccccc21	68.0	-
COc1ccccc1C(CC(=O)O)c1ccc2c(c1)OCO2 (centres undefined)	-	-
CC(=O)c1ccc(O)c2c1C1C=CCC1C(c1ccc(Cl)cc1)N2 (centres undefined)	64	-
COc1ccc(N=Cc2cc3c(cc2O)OC(N)=C(C#N)C3c2cccc(F)c2)cc1 (centres undefined)	81	-
Cc1cccc(NC(c2ccccn2)c2ccc3ccc(C)nc3c2O)n1 (centres undefined)	99.0	-
O=S(=O)(Nc1cc(Cl)cc(Cl)c1)c1ccc(Cl)cc1	-	.
COc1ccc(N2CCN(C(=O)c3c(F)cccc3F)CC2)nn1	-	-
Cc1cc(C)c(C)c(OCCCCN(C)C)c1	-	-
SMILES	mHTT CaM bind	Pf apPOL block
O=C(CN1CCN(C(=O)Nc2ccccc2)CC1=O)N1CCN(c2ccccc2)CC1	-	-
COc1ccc(C2=N/C(=C/c3cc(OC)ccc3OC)C(=O)O2)cc1	-	-
CN1C(=O)C(O)(CC(=O)c2ccc(F)cc2)c2ccccc21 (centres undefined)	-	-
CC(C)c1noc(-c2cccnc2N2CCCN(Cc3ccc(F)cc3)CC2)n1	-	-
O=C(NCc1nc2ccccc2n1CCCCOc1ccccc1Cl)c1ccco1	75.4	-
O=C1OC(c2ccc([N+](=O)[O-])cc2Cl)=N/C1=C\c1cccc(Br)c1	-	-
COc1ccc(CN(CCC(c2ccc3c(c2)OCO3)c2ccccc2OC)C(C)=O)cc1 (centres undefined)	53	-
CCOc1cc(O)c(-c2n[nH]c(C)c2-c2ccc(F)cc2)cc1CC	-	-
O=C(NCc1cccc(Cl)c1)C1CC(=O)N(CCc2ccccc2)C1 (centres undefined)	-	-
COc1ccc(Nc2nc(-c3cccc(NC(C)=O)c3)cs2)cc1	-	-
COc1cc(C2C(C#N)=C(N)Oc3c2c(C)nn3-c2cccc(Cl)c2)cc(OC)c1O (centres undefined)	64.0	-
CCOc1ccccc1Oc1c(C)oc2c3c(ccc2c1=O)OCN(CC1CCCO1)C3 (centres undefined)	-	-
Cc1ccc(C2CC(c3ccccc3)n3nnnc3N2)cc1 (centres undefined)	-	-
O=C(CN1CCOCC1)N1CCCC2(C1)Nc1ccccc1NC2=NCc1ccccc1 (centres undefined)	91.5	-
CC1CCCN(C(=O)c2ccc3c(c2)Sc2ncccc2C(=O)N3C(C)C)C1 (centres undefined)	-	-
O=C1OC(c2cc(F)c(F)cc2Cl)=N/C1=C\c1ccccc1F	-	-
CCCC(=O)N1CCc2c(c(-c3nc(-c4ccccc4)no3)nn2C)C1	-	-
CCC(=O)Nc1c(-c2ccc(F)c(F)c2)n[nH]c1CC	-	-
Cc1cccc(NC(c2cccc(O)c2)c2ccc3ccc(C)nc3c2O)n1 (centres undefined)	89	-
O=C(c1cc2ccccc2[nH]1)N1CCC(CCOCc2ccccc2F)CC1	-	-
C1CCCN(C2CCN(C3CCCC3)CC2)CC1	-	-
CCOc1ccc(C=Nc2ccc(S(=O)(=O)Nc3ccccn3)cc2)cc1OCC	-	-
O=C1C=C/C(=C/c2ccc(Br)o2)O1	-	.
CC1C(=O)N2CCCc3cc(NC(=O)C(=O)NCc4ccc5c(c4)OCO5)cc1c32 (centres undefined)	-	-
Cc1cccc(C(=O)Nc2ccc(N3CCN(Cc4ccoc4)CC3)nc2)c1	-	-
SMILES	mHTT CaM bind	Pf apPOL block
Clc1ccccc1C=Nc1c(-c2ccco2)nc2ccccn12	79	-
Cc1ccc(F)cc1S(=O)(=O)NCCC1CCN(C(=O)c2ccc(F)cc2)CC1	-	-
O=C1NC2(CCN(C(=O)c3cc(F)cc(F)c3)CC2)Nc2c(Cl)cccc21	-	-
O=C(O)CCC(C(=O)O)N1C(=O)C(=Cc2ccco2)SC1=S (centres undefined)	-	-
O=C(CSc1ncccn1)Nc1nccs1	-	-
O=C1C(Nc2ccc(O)cc2)=CC(=NS(=O)(=O)c2ccc(Cl)cc2)c2ccccc21	98.0	-
CC(Nc1cc(N2CCN(C(=O)c3ccco3)CC2)ccc1[N+](=O)[O-])c1ccccc1 (centres undefined)	56.4	-
COc1ccc(NC(=O)N2CCC3(CC2)Nc2cc(F)ccc2-n2cccc23)c(OC)c1	61	-
COc1ccc(C)cc1NC(=O)C1c2cc(OC)c(OC)cc2C(=O)N2CCc3ccccc3C12 (centres undefined)	57.0	-
CC(C)C(=O)N1CCc2ccc(NS(=O)(=O)Cc3ccc(Cl)cc3)cc2C1	-	93.7
Cc1ccc(-n2ncc3c(=O)[nH]c(SCC(=O)N4CCCCCC4)nc32)cc1C	-	-
O=C(NCc1cccnc1)C(=O)NC1CCCCNC1=O (centres undefined)	.	-
CC(=O)NCCc1csc(C2CCCN(C(=O)Cc3cccc(F)c3)C2)n1 (centres undefined)	-	-
CCN1CCN(C(=O)c2ccc(CN3CCN(c4ccc(C)c(C)c4)CC3)o2)CC1	-	-
O=C(CSc1cccc2cccnc12)Nc1ccccc1	-	-
COc1ccc(NC(=O)CN(c2ccc(Cl)cc2)S(=O)(=O)c2ccccc2)cc1OC	76.4	-
NNC(=O)CN1C(=O)CSc2ccc(C(F)(F)F)cc21	.	-
CCNC(=O)C1CN(C(=O)c2cccs2)CC12CCCCC2 (centres undefined)	-	-
CC(O)(CNC(=O)C1(c2ccc(Cl)cc2)CCCC1)c1ccc2c(c1)OCO2 (centres undefined)	-	-
C=CCn1c(-c2ccc(OC)c(OC)c2)csc1=Nc1ccccn1	-	-
COc1ccc(OCC(=O)N2CCCC2c2nc(-c3cccc(C)c3)no2)cc1 (centres undefined)	-	-
Cc1ccc(S(=O)(=O)NCCC2CCN(C(=O)c3ccccc3)CC2)cc1C	-	-
